Experiment [1] can be described thus: growth inhibition of DIPG glioma cells, dose response, cell-based, SU-DIPG-XIII, MIPE5.0, CellTiter-Glo, qHTS (AID 1347064; cut-off not given, nearly all actives have AC50 up to about 23 µM;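 on AC50: cells exposed to compound for 48 hours before the viability read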). The following applies: SU-DIPG-XIII viability, CellTiter-Glo ATP luminescence.
A short description of experiment [2]: growth inhibition of DIPG glioma cells, dose response, cell-based, SU-DIPG-IV, MIPE4.0, CellTiter-Glo, qHTS (AID 1347063; cut-off not given, nearly all actives have AC50 up to about 30 µM;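 further: compound exposure lasted 48 hours before the viability readout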). The following applies: SU-DIPG-IV viability, CellTiter-Glo ATP luminescence.
Experiment [3] is described as follows: viability loss in pontine glioma line – cell-based, SU-DIPG-XXV, MIPE5.0, CellTiter-Glo, qHTS, dose response (AID 1347065).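 Further: cells exposed to compound for 48 hours before ATP readout.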 As to conditions: CellTiter-Glo ATP luminescence.
Experiment [4] in a line: JHH-DIPG-1 glioma cell viability, MIPE5.0 library, CellTiter-Glo luminescence, qHTS (AID 1347067).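 Further: cells exposed to compound for 48 hours before readout.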 As to conditions: JHH-DIPG-1 glioma viability, CellTiter-Glo ATP luminescence.
Experiment [5] can be described thus: modifiers of HSF1 nuclear foci, imaging, Selleck Cancer Library (AID 1347162; in the data active means plate-normalised HSF1 focus index below about 0.46). As to conditions: human cells, at 10 µM; SSMD: measured here: HSF1 foci SSMD mean; cell count: measured here: cell number; plate-normalised HSF1 focus index: stronger effect = lower value.
Experiment [6] is described as follows: SU-DIPG-VI glioma cell viability, MIPE4.0 library, CellTiter-Glo luminescence, qHTS (AID 1347066; cut-off not given, nearly all actives have AC50 up to about 30 µM;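 further: cells exposed to compound for 48 hours before readout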). The following applies: CellTiter-Glo ATP luminescence.
Experiment [7] in a line: SU-DIPG-XXV glioma cell viability, MIPE5.0 library, qHTS (AID 1347068; cut-off not given, nearly all actives have IC50 up to about 30 µM;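 on IC50: cells exposed to compound for 48 hours before viability readout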).
Experiment [8] can be described thus: growth inhibition of DIPG glioma cells, dose response, cell-based, JHH-DIPG-1, MIPE4.0, CellTiter-Glo, qHTS (AID 1347062; cut-off not given, nearly all actives have AC50 up to about 27 µM). The following applies: JHH-DIPG-1 viability, CellTiter-Glo ATP luminescence.
The nature of experiment [9]: liver-stage malaria parasite growth inhibition, primary screen, cell-based, HepG2, luciferase luminescence, HepG2 viability (AID 624349; in the data active means parasite load remaining mostly below about 12%, no sharp cut-off; inactive means mostly above about 10%;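 further: 100% = mean of DMSO negative control wells on the same plate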). As to conditions: P. berghei liver stage in HepG2, luciferase luminescence, concentration not given here; parasite load remaining: stronger effect = lower value; viability: measured here: HepG2 viability without parasites.
A short description of experiment [10]: sensitizers of A549 cells to miR-34 induction, primary screen, imaging, A549 dox-inducible miR-34, nuclei and caspase counts (AID 1347080;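 active means compounds whose cell count with miR-34 switched on is under 0.7 times the count with it off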). As to conditions: A549 miR-34 inducible, Hoechst nuclei count, 48 h.
Experiment [11] can be described thus: survival rescue of mitochondrial mutant cells in low glucose, primary screen, MELAS cybrids, Rieske KO mouse fibroblasts, CellTiter-Glo (AID 1508586;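 active means mean z-score across replicates of 1.96 or higher in either the MELAS or the Rieske mutant cell line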;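 further: z relative to plate mean and SD of compound and empty wells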).

The source of these data is PubChem BioAssay.

Inconclusive results are not listed. The source made the active and inactive calls. Unless noted, cut-off not given; nearly all actives show AC50 up to about 26 µM.

For `C[C@@H]1CCNC(=O)c2cc3ccc(C(=O)Nc4nc5ccccc5n4CCCN(C)C)cc3n21`, the outcome in experiment [1] was inactive.

Regarding `Cc1c(C(=O)Nc2ccc(N3C[C@@H](C)O[C@@H](C)C3)nc2)cccc1-c1ccc(OC(F)(F)F)cc1`, the half-maximal activity concentration (AC50) in experiment [2] is 20.9 µM (active). The AC50 in experiment [3] is 20.9 µM (active). Moreover, in [4], the AC50 was 23.5 µM (active). In experiment [5], the SSMD was -6.97, the cell count is 6140 and the plate-normalised HSF1 focus index was 0.637 (inactive).

On to `c1ccc(-c2oc3ncnc(NC[C@@H]4CCCO4)c3c2-c2ccccc2)cc1`, for which the AC50 in experiment [2] and in [6] was 20.9 µM (active) throughout. For the same molecule, the molecule was called inactive in [7].

For `NS(=O)(=O)c1ccc(Nc2nc(OCC3CCCCC3)c3[nH]cnc3n2)cc1`, the call in experiment [8] and in experiment [7] was inactive.

Consider `Cc1cc(O)c(-c2ccc([C@@H](C)CN(C)C)cc2)c2c1[nH]c(=O)c1sccc12`, for which the AC50 was 0.417 µM (active) in experiment [1], 0.332 µM (active) in experiment [3] and 0.417 µM (active) in experiment [4]. Also, the IC50 in experiment [7] is 0.332 µM (active).

For the molecule `O=C(NC[C@H](O)CN1CCc2ccccc2C1)c1ccnc(NC2CCC2)c1`, the molecule was classed as inactive in experiment [1], in experiment [3] and in experiment [7]. Moreover, in experiment [4], the AC50 was 23.5 µM (active).

With `C=Cc1cc(O)cc2nc(-c3ccc(O)c(F)c3)oc12`, the molecule was called inactive in experiment [1], in experiment [3], in experiment [4] and in [7].

On to `COCc1c(-c2ccc(NC(=O)Nc3cc(C(F)(F)F)ccc3F)c(F)c2)c2c(N)ncnn2c1CN1CCOCC1`, for which the AC50 in experiment [1] was 0.295 µM (active); in experiment [3], 0.186 µM (active); in experiment [4], 6.61 µM (active). The 50% inhibitory concentration (IC50) in [7] was 7.42 µM (active).

For the molecule `NC(=O)c1cccc(-c2cc(Nc3ccc(OC(F)(F)F)cc3)ncn2)c1`, the parasite load remaining in experiment [9] is 33% (inactive). In addition, the viability in [9] stood at 100%. Besides, the concentration at half-maximal activity (AC50) in experiment [1], in [3] and in [4] was 20.9 µM (active) throughout. For the same molecule, in [6], the molecule was classed as inactive. For the same molecule, the IC50 in [7] is 18.6 µM (active). For the same molecule, the fold change is 0.899 (inactive) in experiment [10] (stronger effect = lower value, cell number ratio, induced over uninduced) and 1.65 in experiment [10] (measured here: relative caspase fold change +Dox/-Dox). The cell count in [10] (measured here: total cells with miR-34 induction, stronger effect = lower value) was found to be 7160; in [10] (measured here: total cells without miR-34 induction), 7960. For the same molecule, the z-score was -0.11 (inactive) in [11] (MELAS cybrid survival, CellTiter-Glo 48 h, stronger effect = higher value) and -0.362 in experiment [11] (Rieske KO mouse fibroblast survival, CellTiter-Glo 72 h).

As to `CONC(=O)Nc1ccc(-c2sc3c(c2CN(C)C)c(=O)n(-c2ccc(OC)nn2)c(=O)n3Cc2c(F)cccc2F)cc1`, the molecule was classed as inactive in experiment [1], in [3] and in experiment [4].

As to `Cc1ccc(S(=O)(=O)Nc2cc(C(F)(F)F)ccc2C(=O)Nc2nc(-c3ccccc3)cs2)cc1`, the half-maximal activity concentration (AC50) is 4.17 µM (active) in experiment [1], 3.72 µM (active) in experiment [3] and 3.32 µM (active) in experiment [4]. Besides, in [7], the IC50 is 4.68 µM (active).

Consider `CN(C)c1cc(NC(=O)CNC(C)(C)C)c(O)c2c1C[C@H]1C[C@H]3[C@H](N(C)C)C(=O)C(C(N)=O)=C(O)[C@]3(O)C(=O)C1=C2O`, for which the outcome in [1], in [3] and in experiment [4] was inactive.

In the case of `COc1ccc(-n2cnc3cc(C(=O)N4CCCCC4)ccc32)cc1`, the call in experiment [1], in experiment [3], in experiment [4] and in experiment [7] was inactive.

Take `c1ccc(CNCc2ccc(CN3CCCNCCNCCCNCC3)cc2)nc1`: the call in experiment [1], in [3], in experiment [4] and in experiment [7] was inactive.
